Test results: PubChem BioAssay AID1159580 (chemical genetic matrix, 2015)
The campaign covered roughly 5,500 compounds. About 2,000 (36%) were called active. Inconclusive results (about 18%) are left out. Cut-off read from the data, not from the text of the source: active = normalized growth mostly below about 0.91 (no sharp cut-off); inconclusive = no clear call, values can overlap the other calls; inactive = mostly above about 0.92. This is one part of the list.

Experiment: chemical genetic growth profiling, strain panel (AID 1159580);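 note: tested at 20 µM; growth read once vehicle control cultures reached saturation at 30 °C; 1 = growth at the plate median or of vehicle wells; lower values mean less growth of the strain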
Settings: S. cerevisiae deletion strains, growth OD
[1] = locus YDL101C, strain DUN1, active compounds read low
[2] = locus YHR030C, strain SLT2, active compounds read low
[3] = locus YHR079C, strain IRE1, active compounds read low
[4] = locus YJL095W, strain BCK1, active compounds read low
[5] = locus YJR066W, strain TOR1, active compounds read low
[6] = locus YLR113W, strain HOG1, active compounds read low
[7] = locus YNL183C, strain NPR1, active compounds read low
[8] = locus YOR231W, strain MKK1, active compounds read low
[9] = locus YPL256C, strain CLN2, active compounds read low

Measured: normalized growth

O=C(NCCCCO)OCC1c2ccccc2-c2ccccc21
inactive: locus YAL013W, strain DEP1, active compounds read low 1 | locus YBR229C, strain ROT2, active compounds read low 0.997 | [1] 1 | locus YDR150W, strain NUM1, active compounds read low 0.986 | locus YEL061C, strain CIN8, active compounds read low 0.985 | locus YGR078C, strain PAC10, active compounds read low 0.991 | locus YGR229C, strain SMI1, active compounds read low 0.987 | [2] 0.867 | locus YHR087W, strain rtc3, active compounds read low 0.987 | locus YJR043C, strain POL32, active compounds read low 0.989 | locus YJR075W, strain HOC1, active compounds read low 1.01 | locus YLR039C, strain RIC1, active compounds read low 1.02 | locus YLR058C, strain SHM2 (second series), active compounds read low 0.98 | locus YLR085C, strain ARP6, active compounds read low 0.886 | locus YLR262C, strain YPT6, active compounds read low 1.02 | locus YML094W, strain GIM5, active compounds read low 0.955 | locus YMR219W, strain ESC1, active compounds read low 0.995 | locus YMR263W, strain SAP30, active compounds read low 0.959 | locus YMR307W, strain GAS1, active compounds read low 0.812 | locus YNL153C, strain GIM3, active compounds read low 0.983 | locus YNL298W, strain CLA4 (second series), active compounds read low 0.929 | locus YNL322C, strain KRE1, active compounds read low 1 | locus YNR030W, strain Alg12, active compounds read low 0.963 | locus YPL055C, strain LGE1, active compounds read low 0.953 | locus YPL241C, strain CIN2, active compounds read low 0.937 | locus YPR135W, strain CTF4, active compounds read low 0.959

CC(C)C[C@@H](NC(=O)OCC1c2ccccc2-c2ccccc21)C(=O)O
inactive: locus YAL021C, strain ccr4, active compounds read low 0.988 | locus YAL026C, strain drs2, active compounds read low 0.982 | locus YAL030W, strain snc1, active compounds read low 0.991 | locus YBL061C, strain skt5, active compounds read low 1.01 | locus YBR009C, strain hhf1, active compounds read low 1.01 | locus YBR023C, strain chs3, active compounds read low 1 | locus YBR171W, strain sec66, active compounds read low 1 | locus YBR231C, strain swc5, active compounds read low 1.01 | locus YBR279W, strain paf1, active compounds read low 0.998 | locus YCL011C, strain gbp2, active compounds read low 0.993 | locus YCL016C, strain dcc1, active compounds read low 0.983 | locus YCL061C, strain MRC1, active compounds read low 1 | locus YCL069W, strain vba3, active compounds read low 0.995 | locus YCR088W, strain abp1, active compounds read low 0.992 | locus YDL005C, strain med2, active compounds read low 0.986 | locus YDL040C, strain nat1, active compounds read low 0.985 | locus YDR001C, strain nth1, active compounds read low 0.977 | locus YDR069C, strain doa4, active compounds read low 0.993 | locus YDR137W, strain rgp1, active compounds read low 0.962 | locus YDR159W, strain sac3, active compounds read low 1.04 | locus YDR195W, strain ref2 0.945 | locus YDR297W, strain sur2, active compounds read low 1 | locus YDR334W, strain swr1, active compounds read low 0.988 | locus YDR335W, strain msn5, active compounds read low 0.991 | locus YDR392W, strain spt3, active compounds read low 0.955 | locus YEL003W, strain gim4, active compounds read low 0.999 | locus YEL037C, strain rad23, active compounds read low 0.998 | locus YEL061C, strain CIN8 (second series), active compounds read low 0.997 | locus YER015W, strain faa2, active compounds read low 0.997 | locus YER016W, strain bim1, active compounds read low 0.993 | locus YER111C, strain swi4, active compounds read low 1 | locus YER155C, strain BEM2 (second series), active compounds read low 1.02 | locus YFR010W, strain ubp6, active compounds read low 0.991 | locus YGL167C, strain pmr1, active compounds read low 0.999 | locus YGL173C, strain kem1, active compounds read low 1 | locus YGL227W, strain vid30, active compounds read low 0.996 | locus YGL240W, strain doc1, active compounds read low 1.01 | locus YGL253W, strain hxk2, active compounds read low 1 | locus YHR013C, strain ard1, active compounds read low 0.998 | locus YHR027C, strain rpn1, active compounds read low 0.984 | [2] 0.966 | [3] 0.976 | locus YHR142W, strain chs7, active compounds read low 0.996 | locus YJL092W, strain hpr5, active compounds read low 1 | locus YJL095W, strain BCK1 (second series), active compounds read low 0.999 | [4] 0.98 | locus YJL115W, strain asf1, active compounds read low 0.979 | locus YJL129C, strain trk1, active compounds read low 1 | locus YJL154C, strain vps35, active compounds read low 0.986 | locus YJL164C, strain tpk1, active compounds read low 0.971 | locus YJL166W, strain qcr8, active compounds read low 1 | locus YJL187C, strain SWE1, active compounds read low 0.996 | [5] 0.89 | locus YKL160W, strain elf1, active compounds read low 0.99 | locus YKR026C, strain gcn3, active compounds read low 1 | locus YKR091W, strain srl3, active compounds read low 0.981 | locus YLL001W, strain dnm1, active compounds read low 0.974 | locus YLL026W, active compounds read low 0.992 | locus YLL041C, strain sdh2, active compounds read low 1 | locus YLR027C, strain aat2, active compounds read low 1 | [6] 0.888 | locus YLR221C, strain rsa3, active compounds read low 1.03 | locus YLR258W, strain gsy2, active compounds read low 1 | locus YLR262C, strain YPT6 (second series), active compounds read low 0.949 | locus YLR320W, strain mms22, active compounds read low 1.02 | locus YLR342W, strain FKS1, active compounds read low 0.99 | locus YLR357W, strain rsc2, active compounds read low 0.97 | locus YLR370C, strain arc18, active compounds read low 1.01 | locus YLR384C, strain iki3, active compounds read low 0.991 | locus YML120C, strain ndi1, active compounds read low 0.994 | locus YMR058W, strain fet3, active compounds read low 0.991 | locus YMR125W, strain sto1, active compounds read low 0.965 | locus YMR129W, active compounds read low 0.998 | locus YMR205C, strain PFK2, active compounds read low 0.973 | locus YMR231W, strain pep5, active compounds read low 0.971 | locus YNL071W, strain lat1, active compounds read low 0.995 | [7] 0.888 | locus YNL209W, strain ssb2, active compounds read low 0.997 | locus YNL248C, strain rpa49, active compounds read low 0.978 | locus YNL322C, strain KRE1 (second series), active compounds read low 1 | locus YNR049C, strain mso1, active compounds read low 0.998 | locus YOR001W, strain rrp6, active compounds read low 1.01 | locus YOR070C, strain gyp1, active compounds read low 0.991 | locus YOR080W, strain dia2, active compounds read low 1.01 | locus YOR083W, strain WHI5, active compounds read low 0.986 | locus YOR106W, strain vam3, active compounds read low 0.963 | [8] 0.949 | locus YOR265W, strain rbl2, active compounds read low 1 | locus YOR270C, strain vph1, active compounds read low 0.954 | locus YOR290C, strain snf2, active compounds read low 0.956 | locus YPL051W, strain arl3, active compounds read low 1.01 | locus YPL078C, strain atp4, active compounds read low 0.979 | locus YPL106C, strain sse1, active compounds read low 1.02 | locus YPL240C, strain hsp82, active compounds read low 1.01 | [9] 0.945

O=C(Nc1ccccc1C(=O)O)OCC1c2ccccc2-c2ccccc21
inactive: locus YAR019C, strain CDC15, active compounds read low 0.993 | locus YBL105C, strain PKC1, active compounds read low 0.989 | locus YBR135W, strain CKS1, active compounds read low 0.978 | locus YBR136W, strain MEC1, active compounds read low 0.987 | locus YBR160W, strain CDC28, active compounds read low 0.981 | locus YDL017W, strain CDC7, active compounds read low 0.986 | locus YDL028C, strain MPS1, active compounds read low 0.987 | [1] 0.988 | locus YDL108W, strain KIN28, active compounds read low 0.984 | locus YDL132W, strain cdc53, active compounds read low 0.985 | locus YDL214C, strain PRR2, active compounds read low 0.884 | locus YDR052C, strain DBF4, active compounds read low 0.983 | locus YDR054C, strain cdc34, active compounds read low 0.99 | locus YDR226W, strain ADK1, active compounds read low 0.982 | locus YDR477W, strain SNF1, active compounds read low 0.859 | locus YER123W, strain YCK3, active compounds read low 0.839 | locus YER133W, strain GLC7, active compounds read low 0.901 | locus YFL009W, strain cdc4, active compounds read low 0.986 | locus YFL029C, strain CAK1, active compounds read low 0.992 | locus YFR003C, strain YPI1, active compounds read low 0.985 | locus YFR019W, strain FAB1, active compounds read low 0.803 | locus YFR028C, strain CDC14, active compounds read low 0.979 | locus YGR040W, strain KSS1, active compounds read low 0.857 | locus YGR052W, strain FMP48, active compounds read low 0.701 | locus YGR092W, strain DBF2, active compounds read low 0.683 | [3] 0.793 | locus YHR205W, strain SCH9, active compounds read low 0.746 | locus YIL147C, strain SLN1, active compounds read low 0.986 | [4] 0.665 | locus YJL128C, strain PBS2, active compounds read low 0.927 | locus YJL157C, strain FAR1, active compounds read low 0.893 | locus YJR016C, strain ILV3, active compounds read low 0.99 | locus YJR066W, strain TOR1 (second series), active compounds read low 0.826 | [5] 0.709 | locus YKL067W, strain YNK1, active compounds read low 0.866 | locus YKL101W, strain HSL1, active compounds read low 0.72 | locus YKL193C, strain SDS22, active compounds read low 0.987 | locus YKL203C, strain TOR2, active compounds read low 0.883 | locus YLR133W, strain CKI1, active compounds read low 0.78 | locus YLR403W, strain SFP1, active compounds read low 0.795 | locus YML070W, strain DAK1, active compounds read low 0.842 | locus YMR001C, strain CDC5, active compounds read low 0.986 | locus YMR205C, strain PFK2 (second series), active compounds read low 0.853 | locus YMR277W, strain FCP1, active compounds read low 0.989 | locus YNL006W, strain LST8, active compounds read low 0.978 | locus YNL020C, strain ARK1, active compounds read low 0.728 | locus YNL161W, strain CBK1, active compounds read low 0.983 | [7] 0.742 | locus YNL207W, strain RIO2, active compounds read low 0.992 | locus YNL222W, strain SSU72, active compounds read low 0.985 | locus YNL307C, strain MCK1 (second series), active compounds read low 0.703 | locus YOL078W, strain AVO1, active compounds read low 0.977 | locus YOL136C, strain PFK27, active compounds read low 0.805 | locus YOR119C, strain RIO1, active compounds read low 0.927 | [8] 0.818 | locus YOR329C, strain SCD5, active compounds read low 0.993 | locus YPL031C, strain PHO85, active compounds read low 0.827 | locus YPL153C, strain RAD53, active compounds read low 0.855 | locus YPL204W, strain HRR25, active compounds read low 0.797 | locus YPL209C, strain IPL1, active compounds read low 0.984 | locus YPR025C, strain CCL1, active compounds read low 0.991 | locus YPR106W, strain ISR1, active compounds read low 0.977 | locus YPR111W, strain DBF20, active compounds read low 0.96 | strain NNK1, active compounds read low 0.987 | strain TSCII, active compounds read low 0.99
active: [2] 0.366 | locus YHR082C, strain KSP1, active compounds read low 0.591 | locus YKL048C, strain ELM1, active compounds read low 0.799 | [6] 0.8 | locus YOR061W, strain CKA2, active compounds read low 0.553 | [9] 0.808
